# ± gives the standard deviation of the averaged measurements.
# How the values were obtained:
# [1] = test system: DLD1; assay: cell viability (CellTiter-Glo) relative to plate median (fraction of plate median); higher = more viable cells; settings: 5 µM; treatment time 24 h; reporter: 7TFP
# In short: (§1)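 Library compounds were added at a final concentration of 5 µM for 24 h to colorectal cancer cells stably transduced with a lentiviral TCF/Wnt firefly luciferase reporter. Reported values are firefly luciferase or CellTiterGlo luminescence, normalised per well to the plate median. Each value averages two independent replicates.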
# [2] = test system: HCT116; assay: as above; settings: 5 µM; treatment time 24 h; reporter: TCF4/Wnt
# In short: as §1
# [3] = test system: SW480; assay: as above; settings: 5 µM; treatment time 24 h; reporter: 7TFP
# In short: as §1
# [4] = test system: DLD1; assay: TCF/Wnt firefly luciferase reporter signal relative to plate median (fraction of plate median); higher = higher Wnt reporter signal; settings: 5 µM; treatment time 24 h; reporter: 7TFP
# In short: as §1
# [5] = test system: SW480; assay: as above; settings: 5 µM; treatment time 24 h; reporter: 7TFP
# In short: as §1
SMILES,cell viability [1],cell viability [2],cell viability [3],TCF/Wnt firefly luciferase reporter signal [4],TCF/Wnt firefly luciferase reporter signal [5]
C=CC[S+]([O-])C[C@H](N)C(=O)O (stereo not given in full),0.984 ± 0.018,0.903 ± 0.079,0.96 ± 0.016,0.986 ± 0.091,1.05 ± 0.042
C#C[C@]1(O)CC[C@H]2[C@@H]3CCC4=Cc5oncc5C[C@]4(C)[C@H]3CC[C@@]21C,1.06 ± 0.021,0.936 ± 0.029,1.01 ± 0.035,1.04,0.817 ± 0.046
CCC(=O)C1(C)OC1C(C)CC(C)C1OC(=O)CC2(O)CC=C(C)C(O2)/C(C)=C/CCCC(OC2CC(OC(N)=O)C(O)C(C)O2)/C=C/C(C)C(O)C1C (stereo not given) [Irumamycin],1.07 ± 0.099,1.04 ± 0.035,1 ± 0.025,1.07 ± 0.078,1.02 ± 0.034
Cn1c([N+](=O)[O-])cnc1COC(N)=O,0.999 ± 0.072,1.07 ± 0.071,1.03 ± 0.014,1.05 ± 0.028,0.996 ± 0.12
CC(C)NCC(O)c1cc(O)cc(O)c1 (stereo not given),0.999 ± 0.03,0.954 ± 0.06,0.976 ± 0.048,0.914 ± 0.11,0.987 ± 0.018
C#CC1(O)CC[C@H]2[C@@H]3CCC4=CC(=O)CC[C@@H]4[C@H]3CC[C@@]21CC (mixture of isomers),0.925 ± 0.0014,0.875 ± 0.018,0.957 ± 0.026,1.14 ± 0.028,1.14 ± 0.035
C#C[C@]1(OC(C)=O)CC[C@H]2[C@@H]3CCC4=CC(=O)CC[C@@H]4[C@H]3CC[C@@]21C,0.87 ± 0.018,0.964 ± 0.094,0.973 ± 0.052,0.925 ± 0.022,0.768 ± 0.023
